Assay results: PubChem BioAssay
Calls of active or inactive are those of the source.

Assays:
[1] = system: Plasmodium falciparum Sir2 (PF13_0152, Sir2A); assay: Plasmodium falciparum Sir2A binding compounds – biochemical, small-molecule microarray, 635 nm fluorescence, primary screen (AID 1098); conditions: fluorescence 635 nm, higher = more signal;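 further: score merges spot fluorescence intensity with its signal-to-noise ratio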
[2] = probe aDKK1 binding to arrayed compounds – biochemical, biotinylated probe, 635/667 nm fluorescence, primary screen (AID 1099); conditions: small-molecule microarray, higher = more signal;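 further: score merges 667nm spot fluorescence with signal to noise across triplicate slides; reference of the scale not given here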
[3] = probe aCHRDL2 binding to arrayed compounds – biochemical, biotinylated probe, 635/667 nm fluorescence, primary screen (AID 1100); conditions: small-molecule microarray, higher = more signal
[4] = change in splice reporter luminescence, either direction, cell-based, HEK293, spliceosome inhibition project, primary screen (AID 1101); conditions: HEK293 splicing luciferase reporter, 24 h, higher = more signal, called active from +8 up or from −8 down;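 further: HEK293 cells carrying a splicing-competent luciferase reporter gene; test concentration not given here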
[5] = target: Fibroblast growth factor 10 (Homo sapiens) (UniProt O15520); assay: compounds binding fibroblast growth factor 10 – biochemical, small-molecule microarray, 635 nm fluorescence, primary screen (AID 1102); conditions: FGF10 binding, fluorescence 635 nm, higher = more signal
Sequence of Fibroblast growth factor 10 (Homo sapiens) (O15520 whole entry, looked up): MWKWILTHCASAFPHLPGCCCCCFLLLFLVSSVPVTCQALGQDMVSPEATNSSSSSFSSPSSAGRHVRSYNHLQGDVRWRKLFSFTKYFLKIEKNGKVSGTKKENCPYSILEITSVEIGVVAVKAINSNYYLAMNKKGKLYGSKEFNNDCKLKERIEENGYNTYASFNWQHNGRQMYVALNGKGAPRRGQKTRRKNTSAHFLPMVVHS

[6] = system: glycogen synthase kinase-3 (GSK3A per assay name; protocol says GSK3B); assay: compounds binding glycogen synthase kinase-3 – biochemical, small-molecule microarray, 635 nm fluorescence, GSK3A, primary screen (AID 1103); conditions: fluorescence 635 nm, higher = more signal; further: the record names both GSK3A and GSK3B
[7] = target: Epidermal growth factor receptor (Homo sapiens) (UniProt P00533); assay: compounds binding epidermal growth factor receptor – biochemical, small-molecule microarray, 635 nm fluorescence, primary screen (AID 1104); conditions: EGFR binding, higher = more signal;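 further: score merges 667 nm emission intensity with spot signal to noise over triplicate slides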
Sequence of Epidermal growth factor receptor (Homo sapiens) (P00533 whole entry, looked up): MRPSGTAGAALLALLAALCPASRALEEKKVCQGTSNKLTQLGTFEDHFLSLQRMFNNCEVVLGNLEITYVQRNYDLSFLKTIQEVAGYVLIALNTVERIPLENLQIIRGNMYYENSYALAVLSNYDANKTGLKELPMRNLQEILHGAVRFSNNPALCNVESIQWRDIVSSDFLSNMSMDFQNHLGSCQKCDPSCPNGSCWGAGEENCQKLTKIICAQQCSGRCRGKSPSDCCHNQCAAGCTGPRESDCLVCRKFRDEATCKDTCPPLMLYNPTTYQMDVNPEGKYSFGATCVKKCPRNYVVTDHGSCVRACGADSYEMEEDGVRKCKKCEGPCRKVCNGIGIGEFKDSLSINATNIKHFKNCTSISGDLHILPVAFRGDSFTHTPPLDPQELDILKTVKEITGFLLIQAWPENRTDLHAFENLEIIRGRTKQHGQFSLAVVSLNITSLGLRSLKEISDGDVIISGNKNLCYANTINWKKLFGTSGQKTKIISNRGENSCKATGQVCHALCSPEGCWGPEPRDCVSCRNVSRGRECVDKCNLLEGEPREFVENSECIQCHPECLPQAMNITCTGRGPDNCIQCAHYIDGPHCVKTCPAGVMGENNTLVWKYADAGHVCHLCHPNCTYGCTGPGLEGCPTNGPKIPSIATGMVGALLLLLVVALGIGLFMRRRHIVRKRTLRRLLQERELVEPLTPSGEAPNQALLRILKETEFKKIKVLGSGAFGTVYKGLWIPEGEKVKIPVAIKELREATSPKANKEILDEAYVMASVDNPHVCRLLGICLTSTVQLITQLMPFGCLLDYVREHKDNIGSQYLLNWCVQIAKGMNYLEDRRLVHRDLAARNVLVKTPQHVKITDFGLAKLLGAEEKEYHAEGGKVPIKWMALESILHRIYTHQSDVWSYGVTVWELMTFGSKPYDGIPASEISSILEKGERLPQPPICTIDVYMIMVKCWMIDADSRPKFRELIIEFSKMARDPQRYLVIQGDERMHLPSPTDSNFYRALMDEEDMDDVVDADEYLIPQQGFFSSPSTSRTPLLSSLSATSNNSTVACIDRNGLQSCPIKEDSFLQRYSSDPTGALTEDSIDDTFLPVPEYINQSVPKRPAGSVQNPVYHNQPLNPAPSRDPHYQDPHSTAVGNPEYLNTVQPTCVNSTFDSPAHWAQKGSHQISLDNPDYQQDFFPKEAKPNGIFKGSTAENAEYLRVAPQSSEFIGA

[8] = target: Follistatin-related protein 3 (Homo sapiens) (UniProt O95633); assay: compounds binding follistatin-related protein 3 – biochemical, small-molecule microarray, 635 nm fluorescence, primary screen (AID 1105); conditions: FSTL3 binding, higher = more signal;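 further: score merges emission near 667 nm and signal to noise per printed spot across three slides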
Sequence of Follistatin-related protein 3 (Homo sapiens) (O95633 whole entry, looked up): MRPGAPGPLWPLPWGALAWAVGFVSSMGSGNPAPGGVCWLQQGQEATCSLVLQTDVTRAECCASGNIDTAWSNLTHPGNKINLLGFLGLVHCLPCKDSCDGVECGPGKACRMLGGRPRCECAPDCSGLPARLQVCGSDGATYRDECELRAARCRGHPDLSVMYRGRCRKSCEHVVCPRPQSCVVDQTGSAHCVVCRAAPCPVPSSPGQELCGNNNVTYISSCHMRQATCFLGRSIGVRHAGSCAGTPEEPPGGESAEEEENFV

[9] = target: Dickkopf-related protein 1 (Homo sapiens) (UniProt O94907); assay: small molecules binding DKK1 protein – biochemical, small-molecule microarray, 635 nm fluorescence scan, primary screen (AID 1106); conditions: higher = more signal;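 further: score merges emission near 667 nm with signal to noise over three replicate slides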
Sequence of Dickkopf-related protein 1 (Homo sapiens) (O94907 whole entry, looked up): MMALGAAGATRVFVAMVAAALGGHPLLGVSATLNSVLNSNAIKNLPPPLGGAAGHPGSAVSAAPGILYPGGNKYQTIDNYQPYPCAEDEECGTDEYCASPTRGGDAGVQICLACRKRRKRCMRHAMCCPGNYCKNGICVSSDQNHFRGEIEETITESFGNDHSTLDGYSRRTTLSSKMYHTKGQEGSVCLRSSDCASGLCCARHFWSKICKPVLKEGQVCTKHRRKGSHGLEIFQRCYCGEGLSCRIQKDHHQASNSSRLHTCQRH

[10] = system: Inhibin beta A chain (activin A); assay: small molecules binding activin A – biochemical, small-molecule microarray, 635 nm fluorescence scan, primary screen (AID 1107); conditions: INHBA, higher = more signal;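 further: mouse activin A protein probed at 4.33 µg/mL on printed slides; score merges bound-protein fluorescence near 667 nm with spot signal-to-noise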

| Structure (SMILES) | composite z-score [1] | composite z-score [2] | composite z-score [3] | z-score [4] | composite z-score [5] | composite z-score [6] | composite z-score [7] | composite z-score [8] | composite z-score [9] | composite z-score [10] |
| --- | --- | --- | --- | --- | --- | --- | --- | --- | --- | --- |
| Cc1ccc(S[C@]2(C(=O)O)CC(=O)N(Cc3ccccc3C(F)(F)F)[C@@H]2c2ccc(CO)cc2)cc1 | -0.809 | -0.0885 | 1.08 | 0.0922 (inactive) | -0.628 | -0.926 | -1.01 | -0.894 | -1.03 | 1 |
| COc1ccc(C(=O)Nc2ccc(CN3C(=O)[C@]4(O[C@H](CCn5cc([C@H](O)c6ccccc6)nn5)[C@@H]([Si](C)(C)c5ccc(OC)cc5)[C@@H]4C)c4ccccc43)cc2)cc1 | 0.789 | 0.294 | 0.824 | -1.41 (inactive) | -0.09 | -0.109 | -0.39 | -0.113 | 0.102 | 1.47 |
| C[N+](C)(C)CCCCCCNC(=O)[C@@H]1C[C@@H]2C(=O)NCC(=O)N2[C@@H]1c1cccc(OCCO)c1 | 1.23 | -0.253 | -0.127 | -2.5 (inactive) | 0.781 | 0.496 | 0.144 | 1.44 | 1.24 | 0.728 |
| COC(=O)[C@]1(Cc2ccccc2CN=[N+]=[N-])N=C(c2ccc(OCCCO)cc2)O[C@@H]1c1ccccc1CN=[N+]=[N-] | 1.14 | -0.188 | 0.835 | -0.613 (inactive) | 0.468 | 0.419 | -0.267 | -0.302 | 0.127 | 0.721 |
| CCOc1cc(C(O)C2C=CC3C(=O)NC(=O)C3N2Nc2ccccn2)ccc1O (stereo not given) | 0.38 | -0.0596 | -0.0156 | 1.12 (inactive) | 0.592 | 0.156 | 0.28 | 0.189 | 0.107 | 0.925 |
| COC(=O)c1c(CC[C@@H](CO)NC(=O)N[C@@H](C)Cn2cc(C3(O)CCCC3)nn2)oc(C(C)=O)c1C(=O)OC | 0.513 | -0.196 | -0.206 | -1.45 (inactive) | 0.308 | -0.161 | 0.0477 | 0.104 | -0.217 | -0.338 |
| CCCCCCCCCCC(O)C1C=CC2C(=O)NC(=O)C2N1Nc1ccccn1 (stereo not given) | 1.07 | 0.482 | 0.883 | 0.447 (inactive) | -0.649 | -0.811 | -0.689 | -0.448 | -0.765 | 0.997 |
| C=CCC(OC(C)=O)[C@@H]1[C@@H](N(Cc2ccc(-c3ccccc3)cc2)C(=O)c2cccc3ccccc23)c2cc(OCCCO)ccc2N1C(=O)c1ccc2ccccc2n1 (stereo not given in full) | -0.0429 | 0.0158 | 0.308 | -0.379 (inactive) | -0.142 | 0.124 | 0.0271 | -0.0464 | -0.196 | 1.24 |
| [N-]=[N+]=Nc1ccccc1C[C@]1(C(=O)NCCN2CCOCC2)N=C(c2ccc(OCCCO)cc2)O[C@H]1c1ccccc1N=[N+]=[N-] | 1.15 | 0.63 | 1.07 | -1.41 (inactive) | 1.47 | 1.29 | 0.472 | 1.2 | 0.418 | 1.18 |
| Cc1ccc(S[C@]2(C(=O)NCc3ccccc3)CC(=O)N(C3Cc4ccccc4C3)[C@@H]2c2ccc(CO)cc2I)cc1 | 0.976 | 0.699 | 0.995 | -1.83 (inactive) | -0.699 | -0.488 | -0.807 | -0.645 | -1.13 | 0.889 |
| O=C1c2ccccc2[C@](Cc2ccccc2I)(C(=O)NCC(F)(F)F)[C@H](c2ccc(CO)cc2)N1Cc1ccccc1 | 1.14 | 0.0143 | 0.296 | -0.507 (inactive) | 0.269 | 0.848 | -0.0654 | 0.871 | -0.316 | 0.545 |
| COc1ccc(C#Cc2ccc3c(c2)[C@]2(C(=O)N3)[C@H](c3ccc(OCCO)cc3)N3[C@H](c4ccccc4)[C@H](c4ccccc4)OC(=O)[C@H]3[C@@H]2C(=O)N2CCN(c3ncccn3)CC2)cc1 | 1.12 | -0.0149 | -0.275 | -0.188 (inactive) | 0.214 | 0.693 | 0.176 | 0.602 | 0.0015 | 0.433 |
| COCCOC(=O)N1C(=O)[C@@]2(c3ccccc31)[C@H](c1ccc(OCCO)cc1)N1[C@H](c3ccccc3)[C@H](c3ccccc3)OC(=O)[C@H]1[C@@H]2C(=O)NC[C@H](O)c1ccccc1 | 1.32 | 0.161 | 0.568 | -0.353 (inactive) | 1.2 | 0.777 | 0.146 | 1.38 | 0.362 | 0.526 |
| CC(C)C[C@@H]1NC(=O)[C@@H]2C[C@H](C(=O)NCc3ccc(F)cc3)[C@H](c3ccc(O)cc3)N2C1=O | 1.03 | 0.0289 | -0.0756 | -0.295 (inactive) | 0.807 | 0.819 | 0.116 | 0.111 | 0.284 | -0.445 |
| CC1=C2[C@@H](CCc3ccccc3)OB(O)C[C@@H]2[C@@H]2C(=O)C=CC(=O)[C@@H]2C1 | 0.338 | -0.102 | -0.48 | 3.33 (inactive) | 1.28 | 0.612 | 0.309 | 0.853 | 0.636 | 0.729 |
| O=C(N1CCOCC1)[C@@]1(CCS(=O)(=O)c2ccccc2)COC(c2ccc(OCCCO)cc2)=N1 | 0.495 | 0.0641 | 0.691 | 0.122 (inactive) | 0.94 | 0.443 | -0.935 | -0.827 | -0.899 | -0.704 |
